Data taken from PubChem BioAssay (NCATS).
“And” between values parts separate entries of the source, which are not always exact repeats. Identical values can stand only once. Records with an inconclusive call do not appear. A number with no mark means an inactive call. The source made the active and inactive calls. The call rests on the fitted dose curve; in most records, active means well fitted curve in the direction sought with a large enough effect; inconclusive means small, poorly fitted or top-dose-only effect, or another doubt; inactive means no such curve, though single readings can be large; an effect the other way counts as inactive or inconclusive.

assay: P-glycoprotein substrates identified in KB-3-1 adenocarcinoma cell line, qHTS therapeutic library screen (AID 1346986); conditions: KB-3-1 parental cells viability, CellTiter-Glo, 72 h; series mostly up to 44.5 µM; activity change, negative = cytotoxicity: at the top concentration; further: nearly all actives have a fitted effect of over 60% in size;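 further: potency is for cytotoxicity meaning loss of cell viability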
In short: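 Viability by CellTiter-Glo after 72 h compound exposure at 37 degree C, 5% CO2. Cytotoxic call: curve class -1.1 to -2.4, maximum response >50%, AC50 < 10 uM, compared across KB-3-1 and P-gp-overexpressing KB-8-5-11.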
Potency means the concentration at half of the fitted maximal effect.

SMILES | outcome | Potency
COC(CCc1ccc(O)cc1)CC(=O)CCc1ccc(O)cc1 (stereo not drawn) | inactive | –
CN1CCN(c2ccc(-c3cccc(CN4CCOCC4)c3)cc2NC(=O)c2c[nH]c(=O)cc2C(F)(F)F)CC1 | inactive | –
COc1cc(O)c2c(c1)/C=C/C[C@H](O)[C@H](O)C(=O)/C=C\C[C@H](C)OC2=O | – | 6.51 µM (active)
Cc1cn2cc(C(=O)N(C)CCO)cc(NC3CCOc4cccc(C)c43)c2n1 (stereo not drawn) | inactive | –
CC(=O)OCC(=O)[C@@]12O[C@@H]1C[C@H]1[C@@H]3CC=C4C[C@@H](O)CC[C@]4(C)[C@H]3CC[C@@]12C | inactive | –
CC(=O)O[C@@H]1CC2C(C)(C)C(=O)C=C[C@]2(C)C2CC[C@@]3(C)[C@H](c4ccoc4)OC(=O)[C@H]4O[C@]43[C@@]21C (stereo partly drawn) | inactive [at 17.4 µM] | –
CC(C)(C)Sc1c(CC(C)(C)C(=O)O)n(Cc2ccc(Cl)cc2)c2ccc(OCc3ccc4ccccc4n3)cc12 | inactive | –
COc1cc2ncc(-c3ccccc3)nc2cc1OC | – | 7.31 µM (active)
C[C@H]1CC[C@@]2(OC1)O[C@H]1CC3[C@@H]4CC[C@@H]5C[C@@H](O[C@@H]6O[C@H](CO)[C@@H](O[C@@H]7O[C@H](CO[C@@H]8OC[C@@H](O)[C@H](O)[C@H]8O)[C@@H](O[C@@H]8O[C@H](CO)[C@H](O)[C@H](O)[C@H]8O)[C@H](O)[C@H]7O)[C@H](O)[C@H]6O)CC[C@]5(C)C4CC[C@]3(C)[C@H]1[C@@H]2C (stereo partly drawn) | inactive [at 9.29 µM] | –
CCC(C)C(=O)OC12C(OC(C)=O)C(C)C3(O)C(C=C(CO)CC4(O)C(=O)C(C)=CC43)C1C2(C)C (stereo not drawn) | inactive [at 17.4 µM] | –
O=C(Cc1c(F)cccc1F)Nc1cc(OCc2ccc(Cl)cc2)ccn1 | inactive | –
COc1cc2c(cc1O)C1(Cc3ccc4c(c3C1O)OCO4)[N+](C)([O-])CC2 (stereo not drawn) | inactive | –
CCN1CCN(Cc2ccc(NC(=O)c3ccc(C)c(Oc4ccnc5[nH]ccc45)c3)cc2C(F)(F)F)CC1 | – | 16.4 µM (active)
C=C1CC[C@@H](O)[C@]2(C)CC[C@H]3C(=C)C(=O)O[C@@H]3[C@@H]12 | inactive | –
COc1cc(O)cc(/C=C/c2cccc(O)c2)c1 | inactive | –
C=C1C(=O)O[C@@H]2[C@H]1CCC(C)=C(CCC(=O)O)[C@@]2(C)O | inactive | –
C=C1CCC2[C@](C)(CCC[C@@]2(C)C=O)[C@H]1CC/C(C)=C/CO (stereo partly drawn) | inactive | –
CCC/C=C/C(=O)O[C@H]1CC(C)(C)CC2[C@@]13[C@H](O)C[C@]1(C)[C@@]2(CCC2[C@@]4(C)CC[C@H](O[C@@H]5O[C@H](C(=O)O)[C@@H](O)[C@H](O[C@@H]6O[C@H](CO)[C@H](O)[C@H](O)[C@H]6O[C@@H]6O[C@@H](C)[C@H](O)[C@@H](O)[C@H]6O[C@@H]6OC[C@](O)(CO)[C@H]6O)[C@H]5O[C@@H]5O[C@H](CO)[C@H](O)[C@H](O)[C@H]5O)C(C)(C)C4CC[C@]21C)O[C@H]3O (stereo partly drawn) | inactive [at 9.29 µM] | –
C=C1C(=O)O[C@@H]2/C=C(\C)CC/C=C(/C=O)[C@H](OC)[C@@H](OC(=O)C(C)C)[C@@H]12 | inactive | –

assay: P-glycoprotein substrates identified in KB-8-5-11 adenocarcinoma cell line, qHTS therapeutic library screen (AID 1346987); conditions: KB-8-5-11 (P-gp overexpressing) viability, CellTiter-Glo, 72 h; series mostly up to 44.5 µM; activity change, negative = cytotoxicity: at the top concentration; further: nearly all actives have a fitted effect of over 65% in size; on activity change, negative = cytotoxicity: on the % scale 0 is the no-effect control and ±100 the full control effect
In short: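 In this qHTS, P-gp-rich KB-8-5-11 cells received library compounds across a concentration range. Viability was quantified by luminescence after 72 h at 37 degree C.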

SMILES | outcome | activity change, negative = cytotoxicity | Potency
O=C(O)c1cc(N(Cc2ccc(C3CCCCC3)cc2)C(=O)c2ccc(Oc3ccccc3)cc2)ccc1O | inactive | – | –
C=C1C(=O)OC[C@@H]1C/C=C(\C)CC1CC(C)C(=O)O1 (stereo partly drawn) | – | 8.03% | –
C=C1C(=O)O[C@@H]2/C=C(\CO)CC/C=C(\CO)[C@H](OC(C)=O)C(OC(=O)C(C)CC)C12 (stereo partly drawn) | inactive [at 17.3 µM] | – | –
O=C(/C=C/c1ccccc1O)O[C@@H]1O[C@H](CO)[C@@H](O)[C@H](O)[C@H]1O | inactive | – | –
C=C1C(=O)OC2/C=C(\CO)CC/C=C(\C=O)C(OC)C(OC(=O)C(C)CC)C12 (stereo not drawn) | – | -5.47% [at 17.3 µM] | –
Fc1ccc(-c2nc(-c3ccccc3F)[nH]c2-c2ccncc2)cc1 | – | -3.18% | –
C=C(C)[C@@H]1CC[C@]2(C(=O)O)CC[C@]3(C(=O)O)[C@H](CCC4[C@@]5(C)CCC(=O)C(C)(C)C5CC[C@]43C)C12 (stereo partly drawn) | – | -14.5% [at 17.3 µM] | –
CC#CCn1c(N2CCCC(N)C2)nc2c1c(=O)n(Cc1nc(C)c3ccccc3n1)c(=O)n2C (stereo not drawn) | inactive | – | –
CC(=O)O[C@@H]1CC[C@@]2(C)C(CC[C@]3(C)C2[C@H](O)C=C2[C@H]4[C@@H](C)[C@H](C)CC[C@]4(C)CC[C@]23C)[C@@]1(C)C(=O)O (stereo partly drawn) | – | -18.4% [at 17.3 µM] | –
Cc1[nH]c2ccccc2c1CCNC(=O)c1cccs1 | – | -27% | –
N#Cc1cc(-c2ccnc(Nc3ccc(N4CCOCC4)cc3)n2)ccc1OC1CCOCC1 | – | – | 16.4 µM (active)
CC/C(C)=C/C(=O)OC1C(OC2(C)CCC3C(C4C(C)CCC42)C3(C)C)OC(C)C(O)C1O (stereo not drawn) | – | -27.6% [at 17.3 µM] | –
O=C(O)CCc1nccc2c1[nH]c1ccccc12 | inactive | – | –
COC1=CC(=O)C=C(C)C12Oc1c(Cl)c(OC)cc(OC)c1C2=O (stereo not drawn) | – | -23.7% | –
CCCCCCCCCC(=O)O | – | -6.65% | –
NC(=O)c1ccccc1Nc1ccnc(Nc2cccc(O)c2)n1 | – | – | 8.2 µM (active)
Cn1ncc(Cl)c1-c1cc(C(=O)N[C@H](CN)Cc2ccc(F)c(F)c2)oc1Cl | – | – | 16.4 µM (active)
COC(CCc1ccc(O)cc1)CC(=O)CCc1ccc(O)cc1 (stereo not drawn) | – | -0.254% | –
C=Cc1ccccc1 | – | 6.72% | –
CN1CCN(c2ccc(-c3cccc(CN4CCOCC4)c3)cc2NC(=O)c2c[nH]c(=O)cc2C(F)(F)F)CC1 | inactive | – | –

SMILES | outcome | activity change, negative = cytotoxicity | Potency
COc1cc(O)c2c(c1)/C=C/C[C@H](O)[C@H](O)C(=O)/C=C\C[C@H](C)OC2=O | – | – | 9.2 µM (active) and 8.2 µM (active)
Cc1cn2cc(C(=O)N(C)CCO)cc(NC3CCOc4cccc(C)c43)c2n1 (stereo not drawn) | – | 2.49% | –
CC(=O)OCC(=O)[C@@]12O[C@@H]1C[C@H]1[C@@H]3CC=C4C[C@@H](O)CC[C@]4(C)[C@H]3CC[C@@]12C | – | 6.83% | –
CC(=O)O[C@@H]1CC2C(C)(C)C(=O)C=C[C@]2(C)C2CC[C@@]3(C)[C@H](c4ccoc4)OC(=O)[C@H]4O[C@]43[C@@]21C (stereo partly drawn) | – | -9.07% [at 17.3 µM] | –
CO[C@H]1C[C@H](O[C@H]2[C@H](C)O[C@@H](O[C@@H]3/C(C)=C/C[C@@H]4C[C@@H](C[C@]5(C=C[C@H](C)[C@@H](C6CCCCC6)O5)O4)OC(=O)[C@@H]4C=C(C)[C@@H](O)[C@H]5OC/C(=C\C=C\[C@@H]3C)[C@]54O)C[C@@H]2OC)O[C@@H](C)[C@@H]1O | – | – | 20.6 µM (active)
COc1cc2ncc(-c3ccccc3)nc2cc1OC | – | – | 8.2 µM (active)
C[C@H]1CC[C@@]2(OC1)O[C@H]1CC3[C@@H]4CC[C@@H]5C[C@@H](O[C@@H]6O[C@H](CO)[C@@H](O[C@@H]7O[C@H](CO[C@@H]8OC[C@@H](O)[C@H](O)[C@H]8O)[C@@H](O[C@@H]8O[C@H](CO)[C@H](O)[C@H](O)[C@H]8O)[C@H](O)[C@H]7O)[C@H](O)[C@H]6O)CC[C@]5(C)C4CC[C@]3(C)[C@H]1[C@@H]2C (stereo partly drawn) | – | 3.95% [at 9.29 µM] | –
CCC(C)C(=O)OC12C(OC(C)=O)C(C)C3(O)C(C=C(CO)CC4(O)C(=O)C(C)=CC43)C1C2(C)C (stereo not drawn) | – | -14.4% [at 17.3 µM] | –
O=C(Cc1c(F)cccc1F)Nc1cc(OCc2ccc(Cl)cc2)ccn1 | – | -23.6% | –
COc1cc2c(cc1O)C1(Cc3ccc4c(c3C1O)OCO4)[N+](C)([O-])CC2 (stereo not drawn) | inactive | – | –
CCN1CCN(Cc2ccc(NC(=O)c3ccc(C)c(Oc4ccnc5[nH]ccc45)c3)cc2C(F)(F)F)CC1 | – | – | 10.1 µM (active)
C=C1CC[C@@H](O)[C@]2(C)CC[C@H]3C(=C)C(=O)O[C@@H]3[C@@H]12 | – | -14.7% | –
C/C=C(/C)C(=O)O[C@@H]1C[C@@H](OC(=O)CC(C)C)C2(C)C3C(=O)C=C(C)C2C3C1(C)C (stereo partly drawn) | – | -21% [at 17.3 µM] | –
COc1cc(O)cc(/C=C/c2cccc(O)c2)c1 | – | 5.34% | –
C=C1C(=O)O[C@@H]2[C@H]1CCC(C)=C(CCC(=O)O)[C@@]2(C)O | – | -15.3% | –
C=C1CCC2[C@](C)(CCC[C@@]2(C)C=O)[C@H]1CC/C(C)=C/CO (stereo partly drawn) | – | -6.99% | –
CCC/C=C/C(=O)O[C@H]1CC(C)(C)CC2[C@@]13[C@H](O)C[C@]1(C)[C@@]2(CCC2[C@@]4(C)CC[C@H](O[C@@H]5O[C@H](C(=O)O)[C@@H](O)[C@H](O[C@@H]6O[C@H](CO)[C@H](O)[C@H](O)[C@H]6O[C@@H]6O[C@@H](C)[C@H](O)[C@@H](O)[C@H]6O[C@@H]6OC[C@](O)(CO)[C@H]6O)[C@H]5O[C@@H]5O[C@H](CO)[C@H](O)[C@H](O)[C@H]5O)C(C)(C)C4CC[C@]21C)O[C@H]3O (stereo partly drawn) | inactive [at 9.29 µM] | – | –
C=CCNC1=C2C[C@@H](C)C[C@H](OC)[C@H](O)[C@@H](C)/C=C(\C)[C@H](OC(N)=O)[C@@H](OC)/C=C\C=C(/C)C(=O)NC(=CC1=O)C2=O | – | – | 16.4 µM (active)
C=C1C(=O)O[C@@H]2/C=C(\C)CC/C=C(/C=O)[C@H](OC)[C@@H](OC(=O)C(C)C)[C@@H]12 | – | -3.84% | –
